Experimental data: PubChem BioAssay AID2284360 (EPA ToxCast)
Records with an inconclusive call do not appear. Calls of active or inactive are those of the source. Rule for the calls: active = hit-call score of the fitted dose curve at least 0.9, where 1 is the maximum; inconclusive = response in the unintended direction; inactive = score below 0.9.

Experiment: ATG_M_19_EcoTox2: Attagene TRANS-FACTORIAL EcoTox-2 HepG2 Assay for M19 Transcription Factor (Internal Marker)
Procedure: ATG_EcoTox2 is a cell-based, multiplexed assay created by modifying the existing Attagene TRANS-FACTORIAL system to include a panel of nuclear receptors from some or all the following species: human (Homo sapiens), african clawed frog (Xenopus laevis), rainbow trout (Oncorhynchus mykiss), japanese medaka (Oryzias latipes), and zebrafish (Danio rerio). The ECOTOX2-FACTORIAL format uses HepG2, a human liver cell line, with measurements taken at 24 hours after chemical dosing in a 24-well plate. ATG_M_19_EcoTox2 is one of 29 assay components calculated in the ATG_EcoTox2 assay. It is designed to make measurements of mRNA induction, a form of inducible reporter, as detected with fluorescence intensity signals by Reverse transcription polymerase chain reaction (RT-PCR) and Capillary electrophoresis technology.The assay endpoint ATG_M_19_EcoTox2 was analyzed in the positive analysis fitting direction relative to DMSO as the negative control and baseline of activity. Using a type of inducible reporter, measures of mRNA for gain-of-signal activity can be used to understand the background control at the transcription factor-level as they relate to the gene. Furthermore, this assay endpoint can be referred to as a secondary readout, because this assay has produced multiple assay endpoints where this one serves a background control function. […]
Human liver HepG2 cells are transiently transfected with multiple reporter transcription units (MRTUs) in 6-well plates using FuGene 6 reagent (Roche; 3 ml FuGene/1 mg DNA). […] A major difference between the CIS and TRANS system is that in CIS activities of endogenous TFs are measured, whereas the TRANS assay evaluates changes in activities of exogenous, chimeric NR-Gal4 proteins. […] The fragments were purified using Qiaquick PCR columns (Qiagen), analyzed on an ABI 3130xL genetic analyzer (Applied Biosystems) with peak positions identified by using a set of X-rhodamine (ROX)-labeled MapMarker1000 molecular weight standards (BioVentures). […]
For O=S(=O)(O)C(F)(F)C(F)(F)C(F)(F)C(F)(F)C(F)(F)C(F)(F)F, the outcome was “inactive”. For CCCCOCN(C(=O)CCl)c1c(CC)cccc1CC, the outcome was “inactive”. With [Cl][Sn]([c]1ccccc1)([c]1ccccc1)[c]1ccccc1 the outcome was “inactive”.
